Assay outcomes (PubChem BioAssay)
Most compounds without a hit are left out; they make up all but 2.4% or so of the library.
WRN helicase inh-1: inhibitors of human WRN helicase. AID 651768. 360,000 tested, 0.46% active. WRN helicase unwinding, fluorescent forked duplex, kinetic. Potency, µM (highest dose often 114 µM), for the others: at the top dose activity change, negative = inhibition, usual class: inhibitors. Q14191; also: % is scaled to controls: 0 for no effect and ±100 for the full control effect; nearly all actives have a fitted effect of over 55% in size
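WRN at 20 nM final preincubated with compound 15 min at room temperature; reaction started with 100 nM fluorophore/quencher forked duplex oligonucleotide and 2 mM ATP final. Unwinding followed kinetically by red fluorescence (ex 525, em 598 nm).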
Pol kappa inh-1: DNA polymerase kappa (human) inhibition | AID 588579 | Potency, µM (top dose mostly 107 µM), for the others: at the top dose activity, negative = inhibition, actives largely listed as inhibitors | Q9UBT6 | 400,000 tested, 0.53% active | purified Pol kappa, fluorescent DNA synthesis assay, 10 min; also: % is scaled to controls: 0 for no effect and ±100 for the full control effect
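Fluorescent qHTS in 1536-well format: enzyme (10 nM) and compound sat 15 min at room temperature before 50 nM substrate (final) was added. Signal taken at 0 and 10 min; no-enzyme buffer wells were negative controls.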
Pol beta inh: DNA polymerase beta (human) inhibition; 340,000 tested, 1.3% active; Pol beta primer extension/strand displacement, fluorescence kinetic; Potency, µM (doses to about 114 µM), for inactives: at the highest dose activity change, negative = inhibition, usual class: inhibitors; also: % is scaled to controls: 0 for no effect and ±100 for the full control effect
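Kinetic readout of DNA synthesis with strand displacement by Pol beta. Compound and 10 nM enzyme sit 15 min at room temperature; 50 nM substrate starts the reaction, read immediately and at 10 min.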
FEN1 inh-1: inhibitors of human flap endonuclease 1 | 390,000 tested, 0.35% active | AID 588795 | Recombinant FEN1 flap cleavage, fluorescence, 15 min | Potency, µM (highest dose often 114 µM), for the others: at the highest dose activity change, negative = inhibition, actives largely listed as inhibitors; also: % is scaled to controls: 0 for no effect and ±100 for the full control effect; nearly all actives have a fitted effect of over 65% in size
Target sequence (P39748 whole entry, looked up): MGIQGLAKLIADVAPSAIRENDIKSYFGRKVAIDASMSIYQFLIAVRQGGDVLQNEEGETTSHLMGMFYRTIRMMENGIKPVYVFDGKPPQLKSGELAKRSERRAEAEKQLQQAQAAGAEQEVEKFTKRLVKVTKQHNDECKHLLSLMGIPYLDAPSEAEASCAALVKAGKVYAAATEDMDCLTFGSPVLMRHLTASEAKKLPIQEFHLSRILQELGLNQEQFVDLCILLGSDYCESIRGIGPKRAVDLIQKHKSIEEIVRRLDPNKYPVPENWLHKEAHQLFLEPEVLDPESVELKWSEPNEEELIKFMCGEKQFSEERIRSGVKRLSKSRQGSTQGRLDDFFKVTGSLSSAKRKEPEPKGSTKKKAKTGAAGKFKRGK
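FEN1 at 10 nM, compound pretreatment for 15 min (room temperature), 50 nM final substrate to initiate; endpoint reads at 0 and 15 min; DMSO-only plates used as vehicle background.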
Pol eta inh-1: DNA polymerase eta (human) inhibition; Q9Y253; recombinant Pol eta, fluorescent DNA replication assay; Potency, µM (series often up to 114 µM), without a hit: top-dose activity change, negative = inhibition, usual class: inhibitors; 390,000 tested, 1.2% active; AID 588591; also: % is scaled to controls: 0 for no effect and ±100 for the full control effect
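Pol eta (10 nM) was preincubated with compounds for 15 min at room temperature, after which fluorescent replication substrate (50 nM final) was added to start the reaction. Fluorescence was read kinetically at 0 and 10 min.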
Pol iota inh: inhibitors of human DNA polymerase iota; Q9UNA4; Pol iota fluorescent replication assay, 10 min; Potency, µM (highest dose often 115 µM), for the others: top-dose activity, negative = inhibition, actives largely listed as inhibitors; 390,000 tested, 1% active
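Fluorescent replication assay read twice, at 0 min and 10 min after adding 50 nM (final) substrate. Enzyme (10 nM) and compounds were first incubated 15 min at room temperature; enzyme-free buffer wells were negative controls.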
Pol kappa inh-2: confirmation of human DNA polymerase kappa inhibitors | shares compounds with Pol eta inh-1 | purified Pol-kappa, fluorescent strand-displacement substrate | Potency, µM, most hits filed as inhibitors | 920 tested, 76% active | AID 720501
Pol eta inh-2: confirmation of human DNA polymerase eta inhibitors; shares compounds with Pol eta inh-1; Pol eta primer extension, TAMRA/BHQ fluorescence, 10 min; Potency, µM, most hits filed as inhibitors; 2,600 tested, 64% active
FEN1 inh-2: confirmation of human FEN1 inhibitors; shares compounds with FEN1 inh-1; FEN1 flap cleavage, TAMRA/BHQ2 fluorogenic DNA substrate; Potency, µM, actives largely listed as inhibitors; 880 tested, 79% active; AID 720498; also: nearly all actives have a fitted effect of over 60% in size
WRN helicase inh-2: confirmation of human WRN helicase inhibitors; shares compounds with WRN helicase inh-1; WRN helicase DNA unwinding, fluorescence kinetic; Potency, µM (doses to about 57.1 µM), without a hit: at the highest dose activity, negative = inhibition, hits mostly inhibitors; 610 tested, 63% active; AID 720497; also: nearly all actives have a fitted effect of over 65% in size
TO displacement: DNA binding via thiazole orange displacement | shares compounds with WRN helicase inh-1 | thiazole orange DNA binding displacement, fluorescence | Potency, µM (titrated, usually from 57.1 µM), for the others: top-dose activity change, negative = inhibition, usual class: inhibitors | 610 tested, 10% active;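 also: drop in dye fluorescence marks compound binding to DNA; % is scaled to controls: 0 for no effect and ±100 for the full control effect; nearly all actives have a fitted effect of over 60% in size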
BLM helicase inh: BLM helicase inhibition, WRN selectivity check | 610 tested, 60% active | shares compounds with WRN helicase inh-1 | Recombinant BLM helicase DNA unwinding, red fluorescence | Potency, µM (highest dose often 57.1 µM), without a hit: at the highest dose activity change, negative = inhibition, actives largely listed as inhibitors; also: nearly all actives have a fitted effect of over 60% in size
* hit, by the source's call; ? = inconclusive; . = not tested or not shown; [ ] = dose if it differs, or a comment. Calls follow the shape of the dose curve; as a rule, active = well fitted curve in the direction sought with a large enough effect; inconclusive = small, poorly fitted or top-dose-only effect, or another doubt; inactive = no such curve, though single readings can be large; an effect the other way counts as inactive or inconclusive. Potency is read from the fitted curve at half-maximal effect.

SMILES	WRN helicase inh-1	Pol kappa inh-1	Pol beta inh	FEN1 inh-1	Pol eta inh-1	Pol iota inh	Pol eta inh-2	WRN helicase inh-2	TO displacement	BLM helicase inh	others
O=C(NC12CC3CC(CC(C3)C1)C2)c1ccc(=O)oc1	5%	-6%	9%	-5%	-3%	18%	.	.	.	.
NC(=O)CSc1nccn1Cc1ccc2c(c1)OCO2	-6%[57.1 µM]	-16%	?	0%	1%	17%	.	.	.	.
C=CCn1c(SCC(=O)c2ccc(O)c(O)c2)nnc1-c1cccc(C)c1	20µM*	45µM*	.	-4%	16µM*	79µM*	?	8.6µM*	-9%	?
O=C(N/N=C1/C(=O)c2cccc3cccc1c23)c1ccc(Cl)cc1	16µM*	-42%	?	79µM*	8.9µM*	49%	?	6.1µM*	19µM*	2.2µM*
O=C(COC(=O)c1ccc([N+](=O)[O-])o1)NCCCc1ccccc1	22%	-24%	.	?	89µM*	?	.	.	.	.	FEN1 inh-2=19*
O=C1c2ccc(Oc3cccc([N+](=O)[O-])c3)cc2C(=O)N1c1ccccn1	4%	-2%	-1%	-18%	1%	-26%	.	.	.	.
Cc1noc(C)c1C(=O)OCC(=O)c1c[nH]c2ccccc12	-11%	-6%	-1%	-20%	9%	25%	.	.	.	.
COc1ccc(C(CNC(=O)Nc2cccc(C)c2)N2CCN(C)CC2)cc1 (centres undefined)	0%[57.1 µM]	-1%	13%	19%	-2%	43%	.	.	.	.
CCN1CCN(CC(=O)Nc2nc3ccc(C)cc3s2)CC1	16%	-1%	21%	24%	5%	4%	.	.	.	.
CCN1C(=O)c2ccccc2S(=O)c2ccc(C(=O)NC3CC3)cc21 (centres undefined)	8%	-10%	-2%	-6%	-5%	-6%	.	.	.	.
Cc1ccc(C(=O)/C=C/c2cc(Br)cc(Br)c2O)o1	79µM*	-12%	?	?	50µM*	?	?	.	.	.	FEN1 inh-2=85*
COc1cccc(C(=O)Nc2cccc(C(=O)NC3=NN(c4c(Cl)cc(Cl)cc4Cl)C(=O)C3)c2)c1	?	22µM*	14µM*	?	40µM*	?	76*	?	?	?
CC(=O)Oc1cc(C(=O)OCC(=O)N2CCc3ccccc3C2)cc(OC(C)=O)c1OC(C)=O	18µM*	40µM*	.	25µM*	7.1µM*	?	?	27µM*	-5%	22µM*	Pol kappa inh-2=17*;FEN1 inh-2=24*
CC(C)[C@H](NC(=O)c1ccc(F)cc1)C(=O)N(C)Cc1cccs1	9%	-15%	.	-1%	?	27%	.	.	.	.
CC(=O)N1N=C(c2ccc(Br)cc2)CC1c1cccc([N+](=O)[O-])c1 (centres undefined)	1%	.	.	.	-9%	.	.	.	.	.
COc1ccc(N/C(N)=N/c2nc(C)cc(C)n2)c(OC)c1	22%	0%	-11%	-12%	-6%	27%	.	.	.	.
COc1cc([N+](=O)[O-])cc(/C=C2/SC(=S)N(Cc3ccccc3)C2=O)c1O	2.7µM*	-20%	18µM*	16µM*	?	14µM*	43*	7.6µM*	14µM*	5.4µM*	Pol kappa inh-2=19*;FEN1 inh-2=21*
O=C(O)c1ccc2cccnc2c1O	-28%	-23%	27%	22µM*	-13%	36%	.	.	.	.	FEN1 inh-2=7.6*
Cc1c(C(=O)NNC(=O)c2csc(N3CCOCC3)n2)oc2ccccc12	-4%	1%	.	-3%	?	?	.	.	.	.
O=C(COC(=O)c1ccc([N+](=O)[O-])s1)NCc1ccc(F)cc1	-5%[11.6 µM]	-27%	?	-10%	79µM*	?	?	.	.	.	FEN1 inh-2=6.7*
O=c1c(Br)ccc(Br)cc1Br	10µM*	-6%	.	?	28µM*	7.1µM*	?	24µM*	-20%	22µM*
O=C(O)c1cccc(N2C(=O)C=CC2=O)c1	-25%[11.6 µM]	.	.	.	20µM*	.	54*	.	.	.
COc1ccc(CC(=O)NNS(=O)(=O)c2cccc([N+](=O)[O-])c2)cc1OC	0%	10%	29%	-11%	-11%	19%	.	.	.	.
CCOc1ccccc1/C=C\c1nc(O)c([N+](=O)[O-])c(=O)[nH]1	-22%[57.1 µM]	-16%	-10%	0%	?	-17%	.	.	.	.
Cc1cc(C)c2c(N)c3ccccc3nc2n1	17%	-31%	25µM*	45µM*	-15%	14µM*	.	.	.	.	FEN1 inh-2=38*
CC(C)Cn1c(N)c(C(=O)COC(=O)c2ccc(O)cc2)c(=O)n(C)c1=O	5%	4%	1%	7%	-23%	16%	.	.	.	.
O=C(CCNC(=O)c1ccc([N+](=O)[O-])cc1)Nc1cc(C(F)(F)F)ccc1N1CCOCC1	9%	.	.	.	-22%	.	.	.	.	.
O=C(Nc1cc(C(=O)Nc2ccccc2C(=O)O)cc(C(=O)Nc2ccccc2C(=O)O)c1)c1ccccc1	40µM*	?	6%	25µM*	14µM*	?	30*	.	.	.	FEN1 inh-2=34*
CN=c1scc(C)n1/N=C/c1ccc(O)c(O)c1O	20µM*	13µM*	5µM*	79µM*	3.5µM*	7.9µM*	54*	.	.	.	FEN1 inh-2=34*
O=C(O)CN1C(=O)S/C(=C\c2ccc3c(c2)OCO3)C1=O	5%	4%	.	-1%	-22%	43%	.	.	.	.
